Source: PubChem BioAssay (NCI)
Values joined by “and” are separate entries in the source; they are usually repeats but may differ in a detail not shown here. Equal entries are not always repeated. This is part of a sample that, as a whole, favours compounds with a hit. Of some 83,000 tested, about 20% had one in any assay.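 Single-dose data. Exposure time 48 hours. Values below 10 considered active.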 Values without a mark were called inactive. Active and inactive are the calls of the source.

Columns and labels:
Experiment in all cases: NCI-60 one-dose screen, 48 h (100 = growth as untreated, 0 = no growth, -100 = all killed)
EKVX NSCLC = conditions: 10 µM unless noted
SN12C renal = conditions: 10 µM unless noted
UO-31 renal = conditions: 10 µM unless noted
TK-10 renal = test system: TK-10 renal
A498 renal = conditions: 10 µM unless noted
CCRF-CEM leukemia = conditions: 10 µM unless noted
MOLT-4 leukemia = conditions: 10 µM unless noted
SR leukemia = conditions: 10 µM unless noted
ACHN renal = conditions: 10 µM unless noted
CAKI-1 renal = conditions: 10 µM unless noted

Compound | growth (EKVX NSCLC) | growth (SN12C renal) | growth (UO-31 renal) | growth (TK-10 renal; 10 µM unless noted) | growth (A498 renal) | growth (CCRF-CEM leukemia) | growth (MOLT-4 leukemia) | growth (SR leukemia) | growth (ACHN renal) [%] | growth (CAKI-1 renal) | growth (TK-10 renal; 10 µM) [%] | growth (TK-10 renal; 100 µM)
COc1ccc(OC)c2c1[nH]c(=O)c1c3ccccc3cn21 | -43.4% (active) | -92.9% (active) | -81.4% (active) | -83.4% (active) | 51.1% | -48.7% (active) | -15.7% (active) | -6.08% (active) |  |  |  | 
O=C1NC(=O)/C(=C\c2ccccc2)C2=C1CCCC2 |  | -64.7% (active) | -46.7% (active) | 0.712% (active) | 101% | 35.8% | 38.1% |  | 15.7 | 7.29% (active) |  | 
c1ccc2c(c1)[nH]c1c2cc[n+]2cc3c(cc12)CCCC3 |  | 24.5% | 82.1% |  | 97.3% | 1.33% (active) | 2.41% (active) | 10.6% | 66.2 |  | 69.2 | -97.9% (active) and -92.5% (active)
Clc1cccc(Cc2cn3cc(-c4ccccc4)nc3s2)c1 |  | 68.2% | 49.7% | 69.2% | 84.9% | 63.4% | 64.1% |  | 27.9 | 47.8% |  | 
CC(C)COCC(CN(Cc1ccccc1)c1ccccc1)N1CCCC1 (stereo unspecified) | 54% |  | 37% | 29.9% | 83.3% | 41.7% | 28.8% | 51.8% |  | 57.1% |  | 
Nc1nc2ncc(CCNc3ccc(C(=O)NC(CCC(=O)O)C(=O)O)cc3)nc2c(=O)[nH]1 (stereo unspecified) |  | 108% | 70.7% | 107% | 95.8% | 77.1% | 145% | 133% | 103 | 114% |  | 
CCN1C[C@@H](C)n2c(c(O)c3c(=O)n(Cc4ccc(F)c(Cl)c4)nc(C(=O)NC)c32)C1=O |  | 9.18% (active) | 11% | 31.6% | -7.58% (active) | 40.4% | 21.6% | 2.73% (active) | 13.7 | 15.9% |  | 
CN(C)c1nc(N)nc(Cn2c(-c3nonc3N)nc3ccccc32)n1 |  | 95.3% | 65.2% | 107% | 82.5% | 78.9% | 90.8% |  | 88.3 | 77.9% |  | 
CC(=O)O[C@H]1C(=O)[C@@]2(C)C([C@H](OC(=O)c3ccccc3)[C@]3(O)C[C@H](OC(=O)[C@H](O)[C@@H](NC(=O)c4ccccc4)c4ccccc4)C(C)=C1C3(C)C)[C@]1(OC(C)=O)CO[C@@H]1C[C@@H]2O (stereo partly specified) |  | 38.1% | 33.6% | 20.6% | 30.8% | 14% | 28.3% |  | 41 | 44.7% |  | 
O=C1C(Cl)=C(N=Nc2c(Cl)c(O)c3ccccc3c2O)C(=O)c2ccccc21 |  | 71.8% | 70.4% | 116% | 63.6% | 43.5% | 62.1% | 34.9% | 77 | 88.9% |  | 
CCC(C)(C)C(=O)O[C@H]1C[C@@H](C)C=C2C=C[C@H](C)[C@H](CC[C@@H]3C[C@@H](O)CC(=O)O3)[C@H]21 | 51.7% |  | 52.1% | 83.1% | -38.8% (active) | 62.5% |  |  | 14.7 | -33.5% (active) |  | 
Clc1ccc2c(Nc3ccc4oc(NCCN5CCCC5)nc4c3)ccnc2c1 |  | 83.7% | 66.2% | 103% | 90.6% | 70.2% | 66.6% | 1.43% (active) | 98.2 | 94.1% |  | 
COc1ccc(C(=O)C(C)Br)cc1OC (stereo unspecified) | 98.4% | 72.9% | 71.8% | 101% |  | 26.7% |  | 18.6% |  | 60.1% |  | 
C=Cc1nn2c(CCC(=O)c3nc4ccccc4[nH]3)nnc2s1 |  | 101% | 76.2% | 131% | 135% | 104% | 102% |  | 96.2 | 96.7% |  | 
NC(=O)N/N=C/c1ccc(Br)o1 | 101% |  | 86.1% | 101% | 97.5% | 108% |  | 97.6% | 106 | 98.4% |  | 
CCN(CC)CCCNCCCNc1cc(OC)cc2cccnc12 | 80.7% |  | 88.1% | 112% | 76.4% | 88.9% | 75.6% | 79.5% | 101 | 97.6% |  | 

Compound | growth (EKVX NSCLC) | growth (SN12C renal) | growth (UO-31 renal) | growth (TK-10 renal; 10 µM unless noted) | growth (A498 renal) | growth (CCRF-CEM leukemia) | growth (MOLT-4 leukemia) | growth (SR leukemia) | growth (ACHN renal) [%] | growth (CAKI-1 renal) | growth (TK-10 renal; 10 µM) [%] | growth (TK-10 renal; 100 µM)
OC(c1cc(C(F)(F)F)nc2c(C(F)(F)F)cccc12)C1CCCCN1 (stereo unspecified) | 76.4% |  | 41.8% | 11.9% | 53% | 65.2% | 19.7% | 12.7% |  | 48.4% |  | 
CC/C=C\C=C/C(=O)N/C=C/CC1Cc2cccc(O)c2C(=O)O1 (stereo unspecified) | 88.8% | 101% |  | 109% | 47.9% |  | 47.5% | -67.6% (active) | 145 | 69.5% |  | 
CCOc1nc(-c2ccccc2)cc2c(O)c(-c3nnco3)[nH]c(=O)c12 |  | 47.2% | 29.1% | 31.8% | 45.3% | 15.7% | 30% | 21.3% | 52.3 | 34.6% |  | 
ClC1C2CC(c3ccccc32)C1Cl (stereo unspecified) |  | 102% | 108% | 108% | 92.4% |  | 101% | 106% | 104 | 118% |  | 
CC/C(=C\c1ccc(N(C)C)cc1)c1ccncc1 |  | 52.6% | 57.6% | 73.6% |  |  | 38.7% | 22.8% | 59.4 | 43.4% |  | 
Clc1ncn[nH]1 |  | 103% | 89.9% | 93.8% | 106% | 103% | 105% | 94% | 98.3 | 92.5% |  | 
O=C(c1ccccc1)c1ccco1 |  | 88.4% | 88.7% | 96% | 109% | 93.3% | 91.7% | 106% | 98.9 |  |  | 
CCCCCCOc1ccc(/C=N/NC(N)=S)cc1 |  | 22.2% | 17.8% | 54.3% | 99.7% | 6.97% (active) | 7.23% (active) | 69.5% | 61.6 |  |  | 
CC(C)C(=O)Cc1cnccn1 |  | 98.6% | 90.8% | 104% | 101% | 115% | 123% | 114% | 108 | 83.4% |  | 
Nc1nonc1-c1nc2ccccc2n1CC(=O)Nc1ccc2c(c1)COC2=O |  | 92.2% | 60.6% | 94.7% | 63.7% |  | 101% |  | 92.2 | 74.5% |  | 
COc1ccc(-c2csc(NC(=O)c3cc(OC)c(OC)c(OC)c3)n2)cc1 |  | 98.7% | 89.3% | 117% | 92.2% |  | 103% | 95.8% | 107 | 94.1% |  | 
C[C@]12C[C@H](O)[C@H]3[C@@H](CCC4=CC(=O)CC[C@@]43C)[C@@H]1CC[C@@H]2C(=O)CO |  | 79.9% | 89.6% | 108% | 43.5% | 78.1% | 116% | 111% | 95.8 | 101% |  | 
C[C@]12CC[C@@H]3c4ccc(O)c([N+](=O)[O-])c4CC[C@H]3[C@@H]1CC[C@@H]2NS(=O)(=O)c1cccc(Br)c1 |  | 21.4% | 3.61% (active) | 42.8% | 54.2% |  | 18.2% | -12.1% (active) | 24.4 | 17.8% |  | 
CSc1nc2c(c(=O)[nH]1)C(c1ccc(Cl)cc1)C1=C(N2)/C(=C/c2ccc(Cl)cc2)CNC1 (stereo unspecified) |  | 39.7% | 16.8% | 78.9% | 18.3% |  | 18.7% | -16.2% (active) | 72.5 | 76.8% |  | 
C[C@]12CC[C@@H]3c4ccc(O)cc4CC[C@H]3[C@@H]1CC[C@@H]2NS(=O)(=O)c1cccc(Br)c1 |  | 69.8% | 36.3% | 75.4% | 65% |  | 36.3% | 27.1% | 58.9 | 62.9% |  | 
COC(=O)c1ccc2c(c1)nc(-c1ccc(O)c(OC)c1)n2-c1cc(C(C)(C)C)[nH]n1 |  | 97.7% | 50.9% | 116% | 90.5% | 93.1% | 81.2% |  | 108 |  |  | 
